# The list shows a part of the results. How many sequences the whole screen found active is unknown.
# B1: VH:VL chains; a variant is named by its letters at X, in order (parent)
# chain 1: QVQLVQSGAEVKKPGASVKVSCKASGYTFTDYXMHWVRQAPGQGLEWMGXVNPNXXXTTYNQKFEGRVTMTTDTSTSTAYMELRSLRSDDTAVYYCARXNXLDXWGQGTTVTVSS
# chain 2: DIQMTQSPSSLSASVGDRVTITCSVSSSVSSIYLHWYQQKPGKAPKLLIYSTSNLASGVPSRFSGSGSGTDFTLTISSLQPEDFATYYCQVYSGYPLTFGGGTKVEIK
# Variants of: B1
# Assay: yeast display scFab, FACS + sequencing
# Settings: with MET
# In short: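 A yeast surface library of scFab variants carrying heavy-chain CDR mutations went through two magnetic enrichment rounds on Protein A beads coated with HGFR-Fc, then FACS. For sorting, cells were labelled for 3 h at room temperature with 1 nM HGFR-Fc and anti-Myc in PBSB containing 1% milk, and the top 50% of antigen-positive cells were gated. Input and round-3 sorted populations were deep sequenced in two replicates. A sequence was called an antigen binder if it appeared in both antigen-positive samples and a non-binder if it appeared only in the input.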
row,Variant,antigen binding call
1,YRAAGAGS,binds
2,YRAKGALF,binds
3,FRAGGALS,binds
4,FTTRSALS,no binding
5,YRAKGAGS,binds
6,YTGEADAS,no binding
7,SAERSAAF,no binding
8,DAGGASSA,no binding
9,SEEEGSGV,no binding
10,YRERGALS,binds
11,YRGGDYLV,binds
12,YEGGGDLV,no binding
13,YRGGGYLV,binds
14,YRGGDDLV,no binding
15,YRGGDYSV,no binding
16,YTTGGYLV,no binding
17,DETEGDVF,no binding
18,VKGEGDVY,no binding
19,VEERDDWF,no binding
20,SRGGDDVA,no binding
21,SRGGGALD,binds
22,SRGKGALD,binds

row,Variant,antigen binding call
1,SRGGSALA,binds
2,SRGKGDAD,no binding
3,SEARSALA,binds
4,SRGGAAWA,no binding
5,SEARSSLA,no binding
6,SETGAALD,no binding
7,SAGGGAGD,no binding
8,SEARSDLA,no binding
9,DGGRGDGA,no binding
10,AKTGNDVA,no binding
11,DTTGSALD,no binding
12,DRAGDSLD,no binding
13,DRREDALD,binds
14,YRAEGALD,binds
15,DRAGDALD,binds
16,YRAGDALD,binds
17,DAGAADVV,no binding
18,DRGGDDVD,no binding
19,AARADSAD,no binding
20,ARRTDVAD,binds
21,YATAADAD,no binding
22,VRRRGAAD,binds

row,Variant,antigen binding call
1,VGGGGAAD,no binding
2,YTGGNDAD,no binding
3,YRRRGVAD,binds
4,AREGDAGD,no binding
5,YRAGGDAD,binds
6,FERRAFGY,no binding
7,YRRRGAAD,binds
8,YRRKGDAD,no binding
9,YRRRGDAD,binds
10,YRRGGAAD,binds
11,AAARNFLF chain 1 V68I,no binding
12,SEARSSAS,no binding
13,DEGGTDSF,no binding
14,VKGASDVV,no binding
15,DTGGGAGA,no binding
16,VRGRGYAA,binds
17,VRGTGYAS,no binding
18,YRGRGYAA,binds
19,YKGRGYVA,no binding
20,VRGRGFAA,no binding
21,YKGRGYAA,binds
22,YRGKGYAA,binds

row,Variant,antigen binding call
1,VTTRAASV,no binding
2,SREEGFSV,no binding
3,VRGRGDLA,binds
4,YRGRGVAA,binds
5,VRAGGDLA,no binding
6,YGGGGAVA,no binding
7,YGGRGAVA,binds
8,YRAGGYAA,binds
9,YEGRGDVA,no binding
10,VTGRGDLA,no binding
11,SETKGDVY,no binding
12,DREEGFSV,no binding
13,AAGGDYVF,no binding
14,VTEGDAGD,no binding
15,YRRRGYSS,binds
16,YERRGSWS,no binding
17,YRRRGAWS,binds
18,YAKADYSS,no binding
19,VERRGSWS,no binding
20,YRRGGAWS,binds
21,YRRRGSWS,binds
22,VTRGDVWV,no binding

row,Variant,antigen binding call
1,VTGTGDVV,no binding
2,SEGTGAGV,no binding
3,YRRRGSSS,binds
4,SKTKSDGS,no binding
5,SKERGDLV,no binding
6,YRRRGSLS,binds
7,SKRRGSLS,binds
8,YRRRGAAS,binds
9,VETEGAGA,no binding
10,SREAADGV,no binding
11,AETTDSWV,no binding
12,FGATSVSF,no binding
13,SARTDFWF,no binding
14,ARAETDVY,no binding
15,YRRRGSAS,binds
16,YRRRGALS,binds
17,YRRRGSVS,binds
18,DARGGSSS,no binding
19,YRRRSSSS,binds

# From the emibetuzumab library of Makowski et al. (2022)
